Compound activity as filed in PubChem BioAssay.
rRNA inh HTS: inhibits bacterial ribosomal RNA function over humanized ribosomes. 350,000 tested, 1.6% active. AID 720706. E. coli WT GFP vs humanized-ribosome RFP mutants, fluorescence, 24 h; hits give low values; DMSO median 0, no signal -100. GFP signal change (wild-type ribosome), % (concentration not given with the values);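 active = significant combined selectivity score with lowered wild-type GFP, culture density cut under 30%, mutant RFP and density less affected; inactive = any of these conditions unmet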
PGC1a acetyl inh: PGC1a acetylation modulation, inhibitor mode | 350,000 tested, 0.17% active | AID 651687 | U2OS PGC1a acetylation, AlphaScreen anti-acetyl-lysine; with virally co-expressed GCN5 acetyltransferase | inhibition, % at 15.6 µM;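 active = every replicate shows inhibition of at least 40%; inconclusive = mean inhibition at least 40% but some replicate below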;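 also: 0% = neutral control wells and 100% = positive control wells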
CaV13 ICDI inh: Disruptors of the CACNA1D IQ motif to Ca2+-dependent inactivation inhibitor domain association, primary screening, Förster resonance energy transfer in intact living …; HEK cells, CFP/YFP FRET ICDI-IQ, plate reader, 10 min; percent FRET-ratio fall versus neutral wells; inhibition, % at 12.3 µM; 340,000 tested, 0.098% active;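 active = mean replicate inhibition of at least 30% and at least 1% of replicates passing that level; inconclusive = only one of the two criteria is met; inactive = neither criterion is met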;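 also: 0% = median of the neutral control wells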
ERAP1 inh: ERAP1 (human) enzyme inhibition; Q9NZ08; recombinant ERAP1, Leu-AMC fluorescence, 60 min; inhibition, % at 10.7 µM; 340,000 tested, 0.15% active;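 active = mean replicate inhibition of at least 30%, or all replicates individually reaching that 30% level; inactive = mean below 30% and not every replicate reaching it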;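 also: 0% = neutral control wells and 100% = L-leucinethiol positive control wells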
Target sequence (Q9NZ08 whole entry, looked up): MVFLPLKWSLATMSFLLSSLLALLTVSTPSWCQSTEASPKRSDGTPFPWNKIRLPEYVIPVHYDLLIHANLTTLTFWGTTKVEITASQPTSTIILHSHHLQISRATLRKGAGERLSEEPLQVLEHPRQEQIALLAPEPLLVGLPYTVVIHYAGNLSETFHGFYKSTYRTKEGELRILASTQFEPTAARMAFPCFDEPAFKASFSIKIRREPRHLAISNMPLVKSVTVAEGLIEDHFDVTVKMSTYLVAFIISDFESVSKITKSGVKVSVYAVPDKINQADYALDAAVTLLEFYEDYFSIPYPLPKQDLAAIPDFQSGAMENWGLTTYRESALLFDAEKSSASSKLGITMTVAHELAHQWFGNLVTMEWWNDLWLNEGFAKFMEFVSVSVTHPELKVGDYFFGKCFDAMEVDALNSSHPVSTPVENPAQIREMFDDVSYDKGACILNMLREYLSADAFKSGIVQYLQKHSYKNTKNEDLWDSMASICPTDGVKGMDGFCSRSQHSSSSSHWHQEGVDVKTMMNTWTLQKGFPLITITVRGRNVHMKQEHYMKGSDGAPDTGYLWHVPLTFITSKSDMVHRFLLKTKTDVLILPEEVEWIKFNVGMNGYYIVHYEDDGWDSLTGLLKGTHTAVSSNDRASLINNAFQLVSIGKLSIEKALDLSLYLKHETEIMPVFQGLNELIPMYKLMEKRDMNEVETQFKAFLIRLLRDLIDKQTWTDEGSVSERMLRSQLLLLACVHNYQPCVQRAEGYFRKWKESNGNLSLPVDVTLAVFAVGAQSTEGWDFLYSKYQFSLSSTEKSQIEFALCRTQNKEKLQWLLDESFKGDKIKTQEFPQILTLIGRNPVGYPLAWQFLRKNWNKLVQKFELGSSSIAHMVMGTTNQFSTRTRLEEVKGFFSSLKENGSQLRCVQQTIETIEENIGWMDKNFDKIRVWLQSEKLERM
INS-1E GSIS act: primary screen for activators of insulin secretion dependent on glucose, INS-1E cells, GLuc reporter luminescence; AID 743287; INS-1E GLuc reporter insulin secretion, 2-3 h; 370,000 tested, 0.61% active; activation, % at 16.6 µM;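 active = lowest replicate activation of at least 40%, so every replicate reaches that level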;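 also: 0% = median of neutral control wells and 100% = median of IBMX positive control wells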
DENV2 CPE: protects cells from dengue virus 2 cytopathic effect; DENV2-infected cells, cytopathic effect rescue, plate reader; CPE inhibition, % at 9.99 µM; 350,000 tested, 1.7% active; in the data active = CPE inhibition above about 20%, passing the limit was not always enough; inconclusive = no clear call, values can overlap the other calls; tested in BHK-21 cells;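 also: 0% = median of neutral control wells and 100% = median of positive control wells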
* marks the source's active call; other numbers are inactive results. Sampled rows, rich in hits. Any-hit rate of the full collection: about 3.2%.

`CC1(C(=O)NS(=O)(=O)c2ccccc2Cl)CCN1C(=O)C1(c2ccc(Cl)cc2)CCC1` (stereo not given) gave rRNA inh HTS -16.8*, PGC1a acetyl inh 11.9, CaV13 ICDI inh -5.4, ERAP1 inh 1.9, INS-1E GSIS act 87.8 and DENV2 CPE -1.8.
COc1ccc(NC(=O)C2CCCN2C(=O)NCc2ccccc2)cc1OC (stereo not given) was read as CaV13 ICDI inh -4.2.
Screening O=C(c1ccccc1)N(C(=O)c1ccccc1)c1ccccc1 returned rRNA inh HTS 7.9, PGC1a acetyl inh -2.8, CaV13 ICDI inh -4.8, ERAP1 inh 0.7, INS-1E GSIS act 18.2 and DENV2 CPE 8.7.
Screening COc1ccc(S(=O)(=O)Nc2cccc3c2O[C@@H](CN(C)C(=O)Nc2ccc4c(c2)OCO4)[C@@H](C)CN([C@H](C)CO)C3=O)cc1 returned rRNA inh HTS -8.0, PGC1a acetyl inh 1.8, ERAP1 inh 1.5, INS-1E GSIS act -26.7 and DENV2 CPE 21.4*.
For O=C(N[C@H]1CC[C@H](CCNS(=O)(=O)c2ccccc2Cl)O[C@@H]1CO)c1ccccc1 the results were rRNA inh HTS 1.0, PGC1a acetyl inh 2.6, ERAP1 inh 2.8, INS-1E GSIS act 0.3 and DENV2 CPE -0.9.
CN(C)C=NC(=O)c1ccc(N2CCN(c3ncc(C(F)(F)F)cc3Cl)CC2)cc1 was read as PGC1a acetyl inh -8.7, CaV13 ICDI inh -5.1 and INS-1E GSIS act 72.2*.
COc1ccc(CC(=O)Nc2nc(-c3cc(OC)ccc3OC)cs2)cc1 was read as rRNA inh HTS -21.8*, PGC1a acetyl inh 8.9, CaV13 ICDI inh -1.1, ERAP1 inh -0.6, INS-1E GSIS act -7.9 and DENV2 CPE 2.3.
COc1cccc(-n2c(SCC(=O)NCC3CCCO3)nc3c([nH]c4ccccc43)c2=O)c1 (stereo not given) was read as rRNA inh HTS -24.2*, PGC1a acetyl inh 1.6, CaV13 ICDI inh -3.8, ERAP1 inh 3.3, INS-1E GSIS act -12.8 and DENV2 CPE 6.5.
Screening Cc1ccc(CNCc2cc(Cl)ccc2O)cc1 returned rRNA inh HTS -3.5, PGC1a acetyl inh 16.0, CaV13 ICDI inh -10.2, ERAP1 inh -7.0, INS-1E GSIS act -0.1 and DENV2 CPE 87.6*.
For CCOC(=O)C1=NNC(C(=O)c2ccccc2)C1c1ccc(C)cc1 (stereo not given) the results were rRNA inh HTS -25.9*, CaV13 ICDI inh -14.2 and DENV2 CPE 3.8.
Screening C[C@H]1CN([C@@H](C)CO)C(=O)Cc2cc(NC(=O)Nc3ccc4c(c3)OCO4)ccc2O[C@@H]1CN(C)S(C)(=O)=O returned rRNA inh HTS 4.5, PGC1a acetyl inh -3.5, ERAP1 inh -1.5, INS-1E GSIS act -3.2 and DENV2 CPE 26.1*.
For Cc1ccc(CCNC(=O)CCc2nc3ccccc3[nH]2)cc1 the results were rRNA inh HTS -4.0, PGC1a acetyl inh -5.5, CaV13 ICDI inh -2.8, ERAP1 inh -1.3, INS-1E GSIS act 0.1 and DENV2 CPE 7.0.
`O=C(/C=C/c1ccc(Cl)cc1)N(Cc1cccs1)C1CCS(=O)(=O)C1` (stereo not given) gave rRNA inh HTS -20.4, PGC1a acetyl inh 4.8, CaV13 ICDI inh -4.0, ERAP1 inh 0.3, INS-1E GSIS act -1.6 and DENV2 CPE -2.6.
For O=C(NC1(Cc2ccccc2)CCN(CCc2cccs2)C1=O)c1ccccc1 (stereo not given) the results were rRNA inh HTS -0.9, PGC1a acetyl inh -0.1, CaV13 ICDI inh -5.3, ERAP1 inh -2.6, INS-1E GSIS act -23.4 and DENV2 CPE 72.0*.
COCC#Cc1ccc2c(c1)O[C@@H](CN(C)C(=O)CN(C)C)[C@H](C)CN([C@H](C)CO)S2(=O)=O was read as rRNA inh HTS 0.9, PGC1a acetyl inh 10.6, ERAP1 inh 0.4, INS-1E GSIS act -1.0 and DENV2 CPE 5.5.
CCNC(=O)C[C@H]1CC[C@H](NC(=O)C2CC2)[C@H](CO)O1 was read as rRNA inh HTS 1.2, PGC1a acetyl inh 0.9, ERAP1 inh 0.2, INS-1E GSIS act 2.7 and DENV2 CPE -1.9.
`COc1ccc(CCNC(=O)CCc2ccccc2)cc1OC` gave rRNA inh HTS 6.2, PGC1a acetyl inh 11.4, CaV13 ICDI inh -1.6, INS-1E GSIS act 59.6* and DENV2 CPE 5.2.
COc1ccc(CCNC(=O)CCc2nc3ccccc3[nH]2)cc1OC was read as rRNA inh HTS -14.5, PGC1a acetyl inh -7.6, CaV13 ICDI inh -12.6, INS-1E GSIS act 90.3* and DENV2 CPE -0.3.
`CN1C(=O)c2cc(NC(=O)c3cscn3)ccc2OC[C@H]2O[C@H](CC(=O)NCC3CC3)CC[C@H]21` gave rRNA inh HTS 4.2, PGC1a acetyl inh 1.8, INS-1E GSIS act -0.3 and DENV2 CPE -1.4.
COc1ccc(S(=O)(=O)N(C)C[C@@H]2Oc3ccc(N(C)C)cc3CC(=O)N([C@H](C)CO)C[C@H]2C)cc1 was read as rRNA inh HTS -1.8, PGC1a acetyl inh 3.6, ERAP1 inh -1.2, INS-1E GSIS act 9.2 and DENV2 CPE 30.2*.
Screening O=C(COC(=O)c1ccc2c(c1)OCO2)NC1CCCCC1 returned PGC1a acetyl inh -8.0, CaV13 ICDI inh -14.2, ERAP1 inh -8.7 and DENV2 CPE 21.1*.
Cn1c2ccccc2c2cc([N+](=O)[O-])ccc21 was read as rRNA inh HTS 8.2, PGC1a acetyl inh 7.3, CaV13 ICDI inh -16.0, ERAP1 inh 4.2, INS-1E GSIS act 3.5 and DENV2 CPE 5.1.
For C[C@@H]1CN([C@H](C)CO)C(=O)c2cc(NC(=O)Nc3ccc(F)cc3)ccc2O[C@@H]1CN(C)S(=O)(=O)c1ccc(Cl)cc1 the results were rRNA inh HTS -0.2, PGC1a acetyl inh 7.4, INS-1E GSIS act -28.6 and DENV2 CPE -4.5.
`C[C@H]1CN([C@@H](C)CO)C(=O)c2cc(NC(=O)Nc3ccccc3)ccc2O[C@@H]1CN(C)Cc1ccc(C(=O)O)cc1` gave rRNA inh HTS 4.4, PGC1a acetyl inh 3.4, ERAP1 inh -0.6, INS-1E GSIS act 8.0 and DENV2 CPE -13.5.
`CC(=O)Oc1ccc2c(=O)c(Oc3ccccc3)c(C)oc2c1OC(C)=O` gave rRNA inh HTS -17.4*, PGC1a acetyl inh -9.4, CaV13 ICDI inh -1.9, ERAP1 inh 6.3, INS-1E GSIS act 16.0 and DENV2 CPE -2.5.
`CCCC(=O)N1CC2(CCN(S(=O)(=O)CC)CC2)c2c(n(C)c3cc(OC)ccc23)[C@H]1CO` gave rRNA inh HTS -1.1, PGC1a acetyl inh 0.5, INS-1E GSIS act 8.7 and DENV2 CPE -1.5.
Screening COc1cccc(-c2ccc3c(c2)O[C@H](CN(C)Cc2cncnc2)[C@H](C)CN([C@@H](C)CO)S3(=O)=O)c1 returned rRNA inh HTS -3.4, PGC1a acetyl inh -0.7, ERAP1 inh -2.5, INS-1E GSIS act 3.2 and DENV2 CPE 28.5*.
